Source: the supplement of paper PMC6763611

System: Plasmodium falciparum NF54
Assay: growth inhibition relative to untreated control; higher = more inhibition
Conditions: 1 µM; minimal medium (MM); 72 h
Procedure, shortened: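 P. falciparum NF54 ring stages (1% hematocrit, 1% parasitemia, 100 μL/well in 96-well half-area dark plates) were exposed for 72 h at 37 °C to single 5 μM or 1 μM doses of Pathogen Box compounds. The medium was minimal RPMI or minimal RPMI plus chorismate end-products (2.2 μM folate, 7.3 μM pABA, 7.3 μM pHBA, 111 μM tyrosine, 90 μM phenylalanine, tryptophan). Growth inhibition was read by SYBR Green, normalised to untreated controls, with uninfected erythrocytes as background.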

Row | Structure (SMILES) | growth inhibition
1 | CS(=O)(=O)c1ccc(C(=O)N(CC2CCCO2)c2nc3ccccc3s2)cc1[N+](=O)[O-] (centres undefined) | 31.2%
2 | CN(C)CCNC(=O)N1CCCN(c2ncnc3cc(-c4ccccc4)sc23)CC1 | 99.2%
3 | c1cc(C2=NCCN2)cc(-c2cc(-c3ccc(C4=NCCN4)cc3)no2)c1 | 81.6%
4 | c1cncc(NCc2ccc(-c3cc4ccncc4cc3OC3CCNCC3)s2)c1 | 98%
5 | CC(C(=O)N1CCCC1)N1CCN(S(=O)(=O)c2ccc(C(C)(C)C)cc2)CC1 (centres undefined) | 71%
6 | COc1cc(C2=NCCN2)ccc1-n1cc(-c2cccc(C3=NCCN3)c2)nn1 | 55%
7 | CC(C)NCC(=O)Nc1cccc(C(=O)Nc2cccc(C(F)(F)F)c2)c1 | 83.1%
8 | O=S(=O)(c1ccc(Cl)cc1)N1CCN(C(=S)NCc2ccco2)CC1 | 93.6%
9 | CN1CCN(c2cc(-c3ccc(F)cc3)nc(-c3ccncc3)n2)CC1 | 95.3%
10 | CCN(CC)CCCN1CCN(C(=O)c2cccc(-c3noc(C(F)(F)F)n3)c2)CC1 | 84.9%
11 | CCCCOC(=O)Nc1cc2nc(C3CCCCC3)[nH]c2cc1N1CCCC1 | 15.4%
12 | CCN(CC)CCCCCCNc1cc(OC)cc2c(C)ccnc12 | 92.8%
13 | CC(=O)Nc1ccc(-c2noc(CC3CCCN(Cc4cccc(F)c4C)C3)n2)cc1 (centres undefined) | < 0%
14 | CC(C)n1nc(-c2cc3c(Cl)cccc3[nH]2)c2c(N)ncnc21 | 16%
15 | Cc1nnc(NC(=O)c2cn(-c3ccccc3)nc2-c2ccccc2C)o1 | 87.7%
16 | O=C1Nc2ccc(Br)cc2C12NCCc1c2[nH]c2ccccc12 (centres undefined) | 94.7%
17 | NCCCC(N)(C(=O)O)C(F)F (centres undefined) | < 0%
18 | CCCCc1ccc(NC(=O)Nc2ccc(O[C@H]3CCCC[C@@H]3N(C)c3ccccc3)c(F)c2)cc1 | < 0%
19 | COc1ccc(C2=NCCN2)cc1-c1cn(-c2cccc(C3=NCCN3)c2)nn1 | 80.4%
20 | COc1cc(C2=NCCN2)ccc1-c1cn(-c2cccc(C3=NCCN3)c2)nn1 | 86.7%

Row | Structure (SMILES) | growth inhibition
21 | CCCCN(CCCC)c1c(C#N)cc(S(=O)(=O)Nc2ccccc2)cc1C#N | < 0%
22 | Nc1ncnc2[nH]nc(Cc3cccc4ccccc34)c12 | 22.2%
23 | Cc1cc(C)nc(-n2nc(C)cc2Nc2ccccc2)n1 | 9.77%
24 | CC(C)C(NC(=O)Cc1cccc2ccccc12)C(=O)Nc1cccc(C#N)c1 (centres undefined) | 86.3%
25 | FC(F)(F)c1cccc(-c2nc3c(NCc4ccncc4)nccc3[nH]2)c1 | > 100%
26 | O=C(Nc1nc(-c2ccccn2)cs1)c1cncn1-c1ccccc1 | 7.24%
27 | Cc1cc(OCC(=O)Nc2ccc(C(C)C)cc2)n(C)c(=O)c1C#N | 33%
28 | COc1cncc(-c2cncc(N3CCN(c4ccncc4)CC3)n2)c1 | > 100%
29 | CCc1ccccc1-n1c(C)cn2c3c(=O)n(C(C(=O)OC)C(C)C)c(=O)n(C)c3nc12 (centres undefined) | 83%
30 | COc1ccc(C2(C(=O)Nc3ccc(Br)cc3)CCCC2)cc1 | 2.06%
31 | C[C@]1(COc2ccc(N3CCC(Oc4ccc(OC(F)(F)F)cc4)CC3)cc2)Cn2cc([N+](=O)[O-])nc2O1 | 3.49%
32 | Cc1nn2c(=O)c3c([nH]c2c1-c1ccc(Cl)cc1)CCCC3 | 22.1%
33 | COc1cccc(OCC(=O)c2ccc(Br)cc2)c1 | < 0%
34 | CC(C)c1ncc(-c2ccncc2)c([C@H]2CC[C@H](CNC(=O)c3cccnc3)CC2)n1 | 76%
35 | CN1CCCN(C(c2ccccc2)c2ccc(Cl)cc2)CC1 (centres undefined) | < 0%
36 | O=C(NCc1cc(Cl)cc(Cl)c1)c1c(C(F)(F)F)nc2ccccn12 | 10.6%
37 | Cc1ccc2[nH]c3c(NCCN(C)C)ncnc3c2c1 | 96.5%
38 | O=C(C1CCN(c2nnnn2-c2ccccc2)CC1)N1CCc2ccccc2C1 | 33%
39 | Cn1ccnc1CNCCS(=O)(=O)c1cccc(Nc2ccc(-c3cccc(F)c3)cn2)c1 | < 0%
